Here are results for 53 molecules from ChEMBL document CHEMBL4513216, “Probing the Open Global Health Chemical Diversity Library for Multistage-Active Starting Points for Next-Generation Antimalarials” (ACS Infect Dis, 2020).

Structures are written as SMILES. In all, about 68,000 compounds went through this assay and about 2,700 (4%) showed an effect of 50% or more. For the sample, strong results were picked, then their nearest neighbours and some compounds at random.

The subject of this experiment is Plasmodium berghei. Kind of experiment: Screen against P. berghei liver stage (PbLuc), transformed with Luciferase, at 2uM. The format is functional, HepG2. Conditions: tested at 2 uM.
Take `O=C(N[C@@H]1CCC[C@@H](N2CCCC2)[C@@H]1O)c1cc2ccccc2[nH]1`: the INHIBITION is recorded as 14.49%.
As for `O=C(c1cccnc1O)N(Cc1ccsc1)CC1CCCO1` (stereo not drawn), the INHIBITION is on record as -85.83%.
Regarding `Cn1nc(CN2CCOCC2)c2c1CN(Cc1ccsc1)C2`, the INHIBITION was found to be 57.85%.
On to `COC(=O)c1cnc(/C=C/c2ccc(C(=O)O)cc2)s1`, for which the INHIBITION is recorded as 23.45%.
In the case of `O=C(C1CCC1)N1CCC2(CCNCC2)C1` it was 2.94%; in that of `COCCC(=O)N1C[C@@H]2CC[C@H]1CN(C1Cc3ccccc3C1)C2`, 28.97%.
For `NC1CCCCN(Cc2ccccc2CS(=O)(=O)c2ccccc2)C1` (stereo not drawn) the value was 21.97%; for `CCN(CC1CCOC1)C(=O)c1ccn(-c2ccc(OC)cc2)n1` (stereo not drawn), -8.85%.
For `Cc1c(NCc2ccc(C#N)cc2)cccc1S(=O)(=O)NC1CC1` the value was 21.14%; for `CC(C)(C)OC(=O)NCCNC(=O)c1ccc2cc[nH]c2c1`, 13.72%; for `CC(Cn1cccn1)NCc1csc2c1CCCC2` (stereo not drawn), 49.88%.
`O=C(NCc1nnc2n1CCCCC2)N1CCc2sccc2C1`: the INHIBITION was 32.11%.
For `COc1cccc(OCC(=O)NS(=O)(=O)c2cccnc2)c1` the value was 11.09%; for `Cc1nc(N2CCOCC2)nc2c1COCC21CCN(CC2CC2)C1` (stereo not drawn), -27.12%.
In the case of `COc1ccccc1C1(CNc2ccnc(C(=O)N(C)C)c2)CC1` it was 67.44%; in that of `COc1c(C2CCCN2C(=O)c2sc(C)nc2C)c(C)nn1C` (stereo not drawn), -37.68%.
For the molecule `CC(=O)N1CCC2(CCCN(S(=O)(=O)c3ccccc3)C2)C1` (stereo not drawn), the INHIBITION was determined as 52.36%.
In the case of `O=C(c1cc(-c2ccco2)nc2c(Cl)cccc12)N1C[C@H]2CNC[C@H]2C1` it was 35.46%; in that of `CN1CCCC[C@@H]2[C@H]1[C@@H](c1ccccc1)CCN2S(=O)(=O)N1CCCC1`, 49.9%; in that of `COc1ccsc1C(=O)N1CCCC1c1c(C)nn(C)c1OC` (stereo not drawn), -11.31%.
For `CCC(=O)c1cccc(S(=O)(=O)NC(C)C#N)c1` (stereo not drawn) the value was 31.51%.
In the case of `Cc1ccc(C)c(NC(=O)c2coc(C)n2)c1` it was 48.68%; in that of `CCCn1cc(-c2cc(-c3ccoc3)c(C#N)c(N)n2)c(C)n1`, 61.28%; in that of `Cc1ccc(C(CCNCCN(C)C)C2CCOC(C)(C)C2)cc1` (stereo not drawn), 26.52%.
Regarding `O=S(=O)(NCCCn1cncn1)c1ccc2c(c1)OCCCO2`, the INHIBITION is recorded as -56.09%.
As to `O=C(C1CCCCO1)N1CCc2ncnc(NCc3ccon3)c2CC1` (stereo not drawn), the INHIBITION amounted to 59.58%.
For `CN(Cc1ccsc1)C(=O)c1n[nH]c(N)c1-c1ccccc1` the value was 8.75%; for `CC(C)N(C)C(=O)CSCc1ccc(S(=O)(=O)N(C)C)o1`, 30.34%; for `CN(C(=O)c1ncn2c1CN(C)S(=O)(=O)c1ccccc1-2)C1CC1`, 60%.
For `CN(Cc1cnn(C)c1)C(=O)C(c1ccccc1)N1CCSCC1` (stereo not drawn) the value was 0.21%; for `COc1cccc(NC(=O)N(CCC(F)(F)F)C[C@H](O)CO)c1`, 50.6%; for `CCNC(=O)C(C)Oc1ccc(N(C)S(C)(=O)=O)cc1` (stereo not drawn), 33.26%.
For `Cc1nc(-c2nnc[nH]2)sc1C(=O)N1CCCC1c1ccsc1` (stereo not drawn) the value was -26.81%.
`CN1CCC(N(C)C(=O)CSc2ccc(F)c(F)c2)C1=O` (stereo not drawn): the INHIBITION stood at -15.11%.
For `OCCn1nccc1C1CCN(CCOc2ccccc2F)CC1` the value was 17.31%.
Consider `CC(C)(C)c1ccc(-n2ncc3c2CCCC3N)cc1` (stereo not drawn), for which the INHIBITION came to 46.95%.
For `CNC(=O)[C@H]1C[C@@H]2CCN(CCc3ccccc3)C[C@@H]2O1` the value was 21.77%; for `O=C([C@H]1C[C@@H]2CCN(c3cccc(F)c3)C[C@H]2O1)N1CCCC1`, 39.51%; for `COCCN1CCC(Nc2c(F)cc(C#N)cc2F)CC1`, -22.01%.
In the case of `O=C(c1cn(CC(=O)N2CCCC2)c2ccccc12)C1CC1` it was 54.29%; in that of `CN(C)Cc1ccc(C2CCCCN2C(=O)c2cccnn2)cc1` (stereo not drawn), -9.15%.
In the case of `CNc1cncc(C2CCCN2S(=O)(=O)c2ccccc2F)n1` (stereo not drawn) it was 29.89%; in that of `CNc1nc(C2CCCN2C(C)=O)nc2c1CN(CCO)CC2` (stereo not drawn), -0.83%; in that of `O=C(CCc1cn[nH]c1)N1CCC(C2CCN(c3ncccn3)CC2)C1` (stereo not drawn), 45.48%.
Regarding `O=C(N[C@@H]1CN(Cc2ccoc2)C[C@@H]2CCCO[C@@H]21)C1CCC1`, the INHIBITION is -8.62%.
In the case of `O=C(NC1CC1)N1CCC2(CC1)C(=O)NCCN2Cc1ccccc1` it was -11.54%; in that of `CCN(C(=O)NCCc1ccccc1Cl)C(C)CS(C)(=O)=O` (stereo not drawn), 34.46%; in that of `c1cc(-c2nnn3c2COC(CNCC2CCOCC2)C3)ccn1` (stereo not drawn), 86.79%.
In the case of `Cc1ncc2c(c1CNC(=O)C1(C)CCCO1)CCNC2` (stereo not drawn) it was 21.72%; in that of `C[S+]([O-])c1nncn1CC(=O)c1ccc(Br)cc1` (stereo not drawn), -59.71%.
For `CC(=O)N(C)CC(=O)NCC1(c2c(F)cccc2F)CCCC1` the value was -41.54%.
Turning to `CCOc1ccccc1NC(=O)N(CCO)Cc1ccsc1`, the INHIBITION is reported as 38.66%.
For `Cc1ccc(O)c(C(=O)N2CCOCC2c2c(C)nn(C)c2C)c1` (stereo not drawn) the value was 60.71%.
